Hits are enriched below; roughly 12% of the tested compounds scored in any of these assays.
RORgamma inh = blocks mouse ROR gamma transcriptional activity. P51450. Drosophila S2 Gal4-RORgamma UAS-luciferase reporter, 20 h. Potency, µM (doses to about 53.6 µM), for the others: at the highest dose activity change, negative = inhibition, hits mostly inhibitors. hit rate 5.4% among 310,000. AID 2551; note: nearly all actives have a fitted effect of over 60% in size
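Using a luciferase readout, inhibitors were identified by reduced reporter activity in Drosophila cells coexpressing a copper-inducible Gal4–ROR gamma fusion and UAS-driven Photinus luciferase, incubated 20 hr after 700 uM copper sulfate.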
Gal4-VP16 FLuc = inhibits Gal4-VP16 luciferase reporter, ROR gamma counter-screen | Drosophila S2 Gal4-VP16 UAS-luciferase, luminescence, 20 h | Potency, µM (titrated, usually from 53.6 µM), inactives show top-dose activity, negative = inhibition, usual class: inhibitors | hit rate 3.5% among 310,000;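 note: Gal4-VP16 expression switched on by copper sulfate through the metallothionein promoter; nearly all actives have a fitted effect of over 50% in size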
Sfp PPTase inh = blocks B. subtilis Sfp PPTase activity; Q9F4F7; Biochemical Sfp PPTase activity, qHTS; Potency, µM, for the others: largest response in the series, negative = inhibition, hits mostly inhibitors; hit rate 3.5% among 310,000;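 note: the enzyme is Sfp with the accession as filed and its product quenches rhodamine fluorescence; 0% = enzyme reaction without inhibitor and -100% = no enzyme wells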
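With Hepes-Na pH 7.6 buffer containing 10 mM MgCl2, Sfp (15 nM) modified BHQ-2-YbbR (12.5 uM) using rhodamine-CoA (5 uM). Two reads 30 minutes apart at 525/598 nm yielded each well's rate.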
ALDH1A1 block = inhibitors of human aldehyde dehydrogenase 1A1; P00352; Purified ALDH1A1, NADH fluorescence, propionaldehyde substrate; Potency, µM (series often up to 75.3 µM), inactives show at the highest dose activity, negative = inhibition, hits mostly inhibitors; hit rate 7.3% among 220,000; active = well fitted inhibition curve with a large enough effect, not every such curve was filed as active; inconclusive = small, poorly fitted or top-dose-only effect, or another doubt; inactive = no such curve, though single readings can be large or run the other way;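 note: plate controls were no enzyme wells and a reference inhibitor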
Target sequence (P00352 whole entry, looked up): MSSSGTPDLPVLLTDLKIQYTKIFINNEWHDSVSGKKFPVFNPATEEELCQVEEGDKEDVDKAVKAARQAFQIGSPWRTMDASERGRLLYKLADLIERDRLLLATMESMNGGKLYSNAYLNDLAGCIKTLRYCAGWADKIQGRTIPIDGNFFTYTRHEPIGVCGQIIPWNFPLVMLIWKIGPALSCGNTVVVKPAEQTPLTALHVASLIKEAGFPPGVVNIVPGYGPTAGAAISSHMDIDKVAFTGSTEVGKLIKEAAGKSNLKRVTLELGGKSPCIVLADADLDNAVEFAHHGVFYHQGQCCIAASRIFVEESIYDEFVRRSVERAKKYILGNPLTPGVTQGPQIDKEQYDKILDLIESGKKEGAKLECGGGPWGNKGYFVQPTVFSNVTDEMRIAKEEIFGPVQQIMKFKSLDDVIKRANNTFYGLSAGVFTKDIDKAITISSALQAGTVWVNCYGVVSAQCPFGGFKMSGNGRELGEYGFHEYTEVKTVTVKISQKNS
PLK1 PBD inh = PLK1 (human) polo-box domain binding inhibition; Potency, µM, without a hit: max response, negative = inhibition, hits mostly inhibitors; Plk1 PBD binding of FITC phosphopeptide, fluorescence polarization; P53350; hit rate 2.8% among 360,000; note: series mostly up to about 57 µM; nearly all actives have a fitted effect of over 65% in size
An asterisk follows results filed as active; u = inconclusive; x = not tested or not shown; ! = not confirmed by another sample; [ ] = remark or other dose. Unless noted, calls come from the whole dose curve; as a rule, active = well fitted curve in the direction sought with a large enough effect; inconclusive = small, poorly fitted or top-dose-only effect, or another doubt; inactive = no such curve, though single readings can be large; an effect the other way counts as inactive or inconclusive. Unless noted, % is set by controls: 0 for no effect and ±100 for the full control effect; potency is the fitted concentration of half-maximal effect.

SMILES | RORgamma inh | Gal4-VP16 FLuc | Sfp PPTase inh | ALDH1A1 block | PLK1 PBD inh
O=C1S/C(=C\c2ccc(N3CCOCC3)o2)C(=O)N1Cc1ccc(F)cc1 | u | 7.1µM* | 2µM* | 8.9µM* | 36%
CC(C)(C)C(=O)Nc1cccc(-c2nc3ccccc3c(=O)o2)c1 | 14µM* | u | 31% | 4% | 2%
CC1(C)CC2(CC(c3ccccc3)c3ccc(O)cc3O2)NC(=S)N1 (stereo not given) | 11µM* | -9% | 0% | 7% | -10%
CC(=O)Nc1ccc(S(=O)(=O)N2CCCC(C(=O)O)C2)cc1 (stereo not given) | -14% | 4% | 0% | -1% | 3%
O=C(NCCC(=O)N1CCN(S(=O)(=O)c2ccccc2Cl)CC1)Nc1ccccc1 | x | x | x | x | -27%
COC(=O)[C@@H](NC(=O)N1CCc2nc(-c3ccc(OC)cc3C)c3c(c2C1)CO[C@@H](c1ccccc1)C3)C(C)C | x | x | -6% | u | x
O=C(CSc1nnc(Cc2cccs2)n1Cc1ccco1)Nc1cccc(Cl)c1 | u | 11µM* | -90% | 7% | -10%
Oc1cccc(/C=N\Nc2nncc(-c3ccccc3)n2)c1 | -6% | u | 2% | 7% | 21µM*
O=C(Nc1nnc([C@H]2C[C@H](O)[C@@H](CO)O2)s1)NC1CCCCC1 | x | x | x | x | 6%
CCC(NC(=S)NC1CCCCC1)c1ccccc1 (stereo not given) | 3.2µM* | 7.1µM* | 9% | x | x
O=C(CN1CCOCC1)NC1CC2CCC1C2 (stereo not given) | 22% | -19% | u | 25µM* | -3%
CCC(=O)N1CCCC(C(=O)Nc2ccc3cn[nH]c3c2)CC1 (stereo not given) | x | x | x | x | -3%
COC(=O)C/C=C\[C@@H](C)[C@@H](CO)NS(=O)(=O)c1ccc(C)cc1 | 13%[10 µM] | 9%[10 µM] | 6% | u | x
CCCCN(CC)c1nc(-c2ccncc2)nc2ccccc12 | -3% | 6% | u | u | 2%
CC(=O)Nc1cccc(NS(=O)(=O)c2ccc3c(c2)CCC(=O)N3)c1 | x | x | x | x | -2%
O=C(N/N=C/c1ccc(N2CCOCC2)cc1)c1ccccc1OCCOc1ccccc1 | 37% | -21% | -3% | u | 3µM*
Cc1ccc(S(=O)(=O)NCCCCCC(=O)Nc2c(C)n(C)n(-c3ccccc3)c2=O)cc1 | u | -23% | 11% | 13µM* | -10%
Cc1c(NC(=O)c2cc(-c3ccco3)on2)c(=O)n(-c2ccccc2)n1C | -6% | 3% | -26% | u | -19%
C=CCSc1nc(N(CC)CC)c2sccc2n1 | 11µM* | -17% | -9% | -14% | -6%
COc1ccc2c(c1)c(=O)oc1c(C)c(OCc3ccc(C(=O)O)cc3)ccc12 | 23% | 1% | -12% | x | 30µM*
C[C@@H](CC(=O)O)[C@@H](N)C(=O)O | 11% | 1% | -21% | 4% | x
O=C(Nc1cccc(C(F)(F)F)c1)c1cccnc1N1CCN(c2ccccc2)CC1 | 27% | u | 22µM* | u | -3%
c1ccc(COc2cccc(-c3cc4nc(NCCCn5ccnc5)ccn4n3)c2)cc1 | x | x | x | x | 4%
N[C@@H](CCS(=O)O)C(=O)O | x | x | 40µM*! | 5% | x
CCOC(=O)N1CCN(C(=O)c2ccc(CS(=O)(=O)c3ccc(OC)cc3)o2)CC1 | 33% | 5% | 6% | 1% | 27µM*
SMILES | RORgamma inh | Gal4-VP16 FLuc | Sfp PPTase inh | ALDH1A1 block | PLK1 PBD inh
Oc1ccc2c(c1)OCO2 | -11% | 21% | x | 6% | x
COC(=O)C(Cc1ccc(O)cc1)NC(=O)c1ccccc1OC (stereo not given) | 36% | -24% | 10% | 28µM* | -12%
CCN1CCN(CCOc2cccc(Cl)c2Cl)CC1 | 29% | -11% | 50µM* | 8.9µM* | -2%
CCC(C)(C)NC(=O)CN(CCc1cccc(C)c1)C(=O)c1csnn1 | 9% | 2% | 17% | -2% | 7%
N#Cc1ccc(NC(=S)N2CCC3CC2c2cc(-c4ccc5c(c4)OCO5)ccc23)cc1 (stereo not given) | x | x | x | x | -11%
CCOC(=O)CC1C(=O)NCCN1S(=O)(=O)c1ccc(NC(C)=O)cc1 (stereo not given) | -12% | -5% | 10% | x | -9%
CCn1c(COc2ccccc2C)nnc1SCC(=O)OC | 3% | 3% | 15% | 8% | 1%
NC(=O)c1c(NC(=O)C2COc3ccccc3O2)sc2c1CCN(Cc1ccccc1)C2 (stereo not given) | -7% | -25% | 12% | 4% | 31%
N/C(=N\OC(=O)COc1ccc(Cl)cc1Cl)c1ccccn1 | 10µM* | u | -3% | -6% | -11%
CC(C)(C)N1C(=O)c2ccc(C(=O)Nc3nccs3)cc2C1=O | 7.1µM* | u | 13% | u | 0%
Cc1ccc(NC(=O)c2cc(S(=O)(=O)c3ccccc3)ccc2Cl)cc1 | 32% | 13% | 12% | 10µM* | -5%
O=C(N/N=C/c1cc([N+](=O)[O-])ccc1O)c1c[nH]c2ccccc12 | 5µM* | u | 11% | x | -17%
Cn1c(=O)c(C#N)c(-c2ccc(F)cc2)c2cc(C(=O)c3cc(Cl)cc(Cl)c3O)cnc21 | -73% | 18µM* | 45µM* | x | 27µM*
COc1ccccc1Cn1c(=S)[nH]c2cc(C(=O)NCC(OC)OC)ccc2c1=O | -7% | u | 7% | x | -2%
COc1ccc(NC2c3ncccc3C(=O)N2Cc2cccs2)cc1 (stereo not given) | 25% | 4% | u | 3.2µM* | -29%
O=C1Nc2ccccc2-n2nnnc2C1N1CCN(C(=O)C2CCCO2)CC1 (stereo not given) | x | x | x | x | -6%
Cc1ccc2nc(/N=C(\N)NC(=O)NC3CCCCC3)nc(C)c2c1 | -67% | 7.1µM* | 45µM* | x | 11%
CCOC(=O)c1c(-c2ccc(OC)cc2)oc2c1C(OC(C)=O)CCC2 (stereo not given) | x | x | x | x | -12%
Cc1cc(/C=N/n2cnnc2)c(C)n1-c1ccc(Cl)cc1Cl | -9% | -17% | -15% | u | -14%
COC(=O)Cc1ccc(NC(=S)NCCSc2ccc(Cl)cc2)cc1 | 16µM* | u | 23% | x | 1%
O=C(c1sc2cc(F)ccc2c1Cl)N1CCN(c2cccc(Cl)c2)CC1 | u | -8% | 15% | -13% | 2%
CC(=NNC(=O)c1cc(C)oc1C)c1ccc(Br)s1 | x | x | x | x | 0%
Fc1cccc(C2NC(=S)NC3=C2N2CCC3CC2)c1 (stereo not given) | -35% | -9% | 2% | u | -17%
COCCCNC1=C(Cl)C(=O)c2ccccc2C1=O | -28% | -18% | 1% | x | -16%
Cc1csc(NC(=O)CSc2ccc3nnc(CCNS(=O)(=O)c4ccccc4)n3n2)n1 | -1% | 3% | 11% | 7% | -6%
C=CCOc1ccc(C2NC(=S)NC(c3ccccc3)=C2C(C)=O)cc1OC (stereo not given) | 14µM* | -4% | 6% | u | -17%

Screens (PubChem)
